Source: PubChem BioAssay (The Scripps Research Institute Molecular Screening Center)
Shown are actives, neighbours in structure and some others; about 3.4% of the full set was active somewhere.
MITF inh = inhibitors of human MITF; O75030; AlphaScreen MITF homodimerization, bead proximity signal; inhibition, % at 2.6 µM; 650,000 tested, 0.91% active; AID 1259374; in the data active = inhibition above about 50%
FBW7 activator = human FBW7 E3 ligase activation, primary screen; Q969H0; AlphaScreen FBW7–phospho-cyclin E peptide binding, activator screen; normalized activity (activation), % at 26.1 µM; 650,000 tested, 0.13% active; AID 1259310; in the data active = normalized activity above about 1.9%;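 also: purified mutant Fbw7 with reduced substrate affinity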
Target sequence (Q969H0 whole entry, looked up): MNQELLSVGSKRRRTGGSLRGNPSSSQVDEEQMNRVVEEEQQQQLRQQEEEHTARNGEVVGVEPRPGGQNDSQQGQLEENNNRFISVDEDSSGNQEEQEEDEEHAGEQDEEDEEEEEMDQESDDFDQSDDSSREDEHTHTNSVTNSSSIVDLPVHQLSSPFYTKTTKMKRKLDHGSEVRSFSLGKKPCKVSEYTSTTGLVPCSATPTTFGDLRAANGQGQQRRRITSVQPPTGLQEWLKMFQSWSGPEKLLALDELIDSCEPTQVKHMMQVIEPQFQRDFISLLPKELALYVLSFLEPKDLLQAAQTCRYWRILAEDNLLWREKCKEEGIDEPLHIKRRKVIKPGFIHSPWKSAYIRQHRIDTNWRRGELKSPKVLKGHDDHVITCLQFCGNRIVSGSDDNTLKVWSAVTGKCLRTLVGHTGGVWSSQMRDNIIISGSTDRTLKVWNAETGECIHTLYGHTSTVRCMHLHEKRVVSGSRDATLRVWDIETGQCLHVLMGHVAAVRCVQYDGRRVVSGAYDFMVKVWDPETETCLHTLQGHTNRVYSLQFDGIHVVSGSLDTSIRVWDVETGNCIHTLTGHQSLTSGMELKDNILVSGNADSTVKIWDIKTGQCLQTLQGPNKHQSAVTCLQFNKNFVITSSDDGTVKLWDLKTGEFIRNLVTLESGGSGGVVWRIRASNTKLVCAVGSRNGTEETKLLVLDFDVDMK
TEAD-YAP block = TEAD-YAP interaction inhibition. HEK-TIYL cells, TEAD-Gal4/YAP UAS-luciferase luminescence. inhibition, % at 9.12 µM. 640,000 tested, 1.4% active; in the data active = inhibition above about 32%
GPR151 ag = activators of human GPR151 | AID 1508602 | PathHunter beta-arrestin GPR151 cells, luminescence | Q8TDV0 | 650,000 tested, 1% active | activation, % at 11.2 µM; in the data active = activation above about 4.9%
GPR151 confirm = human GPR151 activation, confirmation screen. GPR151 PathHunter beta-arrestin cells, luminescence, 90 min; % of EA-reagent control over plate median. activation, % at 11.2 µM. 6,700 tested, under 10 active. AID 1508609. shares compounds with GPR151 ag;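 active = mean percent activation across replicates above the confirmation screen cutoff of 4.91%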
GPR119 counter = activates human GPR119 in a GPR151 counter-screen; shares compounds with GPR151 ag; GPR119 PathHunter beta-arrestin cells, luminescence, 90 min; 0 = compound-well median, 100 = enzyme-acceptor control; activation, % at 11.2 µM; 6,700 tested, 0.3% active; AID 1508611;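 active = mean percent activation in the counterscreen above 29.09%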;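 also: counterscreen on off-target GPR119 to flag nonselective hits from the GPR151 activator screen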
Large screens that a line does not name were inactive (follow-up assays come after a bar, where shown).

CCN(CC)c1ccc(/C=N/NC(=O)c2cc(Cl)ccc2O)c(O)c1	none
CCOC(=O)c1c(NC(=O)CSc2nnc(CNC(=O)c3cccc(F)c3)n2-c2ccc(OCC)cc2)sc2c1CCC2	none
CC(NC(=O)CCl)c1ccc(F)cc1F (configuration not stated)	GPR151 ag 5.2 | GPR151 confirm inactive | GPR119 counter inactive
CC(=O)c1cccc(-c2nc(Nc3ccc(N4CCOCC4)cc3)c3ncn(-c4ccccc4)c3n2)c1	none
COC(=O)[C@H](Cc1ccccc1)NC(=O)c1cc(COc2c(F)cccc2F)on1	GPR151 ag 5.6 | GPR151 confirm inactive | GPR119 counter inactive
O=C(NC1=NCCS1)c1sc2cc(F)ccc2c1Cl	GPR151 ag 7.4 (no result: MITF inh, FBW7 activator, TEAD-YAP block) | GPR151 confirm inactive | GPR119 counter inactive
Cc1cc(C(=O)N2CCC(c3nc4ccccc4s3)CC2)nn1C	none
COCCn1c(-c2ccc(OC)cc2)cnc1SCc1ccccc1	none
COCCNC(=O)CN(C(=O)CCC(=O)Nc1nccs1)c1ccc2c(c1)OCO2	GPR151 ag 7.3 | GPR151 confirm inactive | GPR119 counter inactive
CC1Sc2ccccc2N(Cc2ccc(C(F)(F)F)nc2)C1=O (configuration not stated)	GPR151 ag 5.4 | GPR151 confirm inactive | GPR119 counter inactive
O=C(Nc1ccc(N2CCC(NCCN3CCNC3=O)CC2)cc1)C1CCCC1	GPR151 ag 6.3 | GPR151 confirm inactive | GPR119 counter inactive
COc1ccc(CN2CCN(CCCc3ccccc3)C(CCO)C2)c(OC)c1 (configuration not stated)	GPR151 ag 5.0 | GPR151 confirm inactive | GPR119 counter inactive
CC1CCN(Cc2c(C(=O)N/N=C/C3CC=CCC3)nnn2-c2nonc2N)CC1 (configuration not stated)	none
CN(CC(=O)O)S(=O)(=O)c1ccc2ccccc2c1	none
Cc1ccccc1CN1CCN(Cc2ccn[nH]2)CC1CCO (configuration not stated)	GPR151 ag 6.0 | GPR151 confirm inactive | GPR119 counter inactive
CCCOc1ccc(Cc2nc3ccccc3n(C)c2=O)cc1	none
CCOc1ccc(C(=O)CCNCCC(=O)O)cc1	none
Cc1ccc(/C=C/C(=O)Nc2sccc2C(N)=O)o1	none
O=C(Nc1cccc(-c2nc3ccccc3s2)c1)c1ccc(N2C(=O)CCC2=O)cc1	GPR151 ag 7.4 | GPR151 confirm inactive | GPR119 counter inactive
COc1ccc(C(Nc2cccc(C)n2)c2ccc3cccnc3c2O)cc1 (configuration not stated)	TEAD-YAP block 88, GPR151 ag 6.7 | GPR151 confirm inactive | GPR119 counter inactive
CC/C(=N/NC(=O)CCC(=O)N/N=C(\CC)c1ccccc1)c1ccccc1	none
CCOc1ccc(OCC)c(NC(=O)CN2CCN(C(C)=O)CC2)c1	GPR151 ag 6.8 | GPR151 confirm inactive | GPR119 counter inactive
CCC(=O)Nc1sc2c(c1C(N)=O)CCC2	none
CCc1nnc(NC(=O)CSc2nc(C3CC3)nc3ccccc23)s1	none
COc1ccc(NC(=O)c2nn(-c3ccccc3OC)c(=O)c3ccccc23)cc1OC	none
O=C(Nc1ccccn1)c1ccccc1Cl	GPR151 ag 6.0 | GPR151 confirm inactive | GPR119 counter inactive
O=C(Cn1cncn1)N1CCN(c2ncccn2)CC1	GPR151 ag 7.0 | GPR151 confirm inactive | GPR119 counter inactive
O=[N+]([O-])c1ccccc1S(=O)(=O)N1CCN(C2CCCC2)CC1	none
O=C(/C=C/Nc1ccc(I)cc1)c1ccco1	none
Cc1ccccc1CSc1nc(=O)n(CCCO)c2c1CCCC2	none
O=C(Nc1ccccc1)c1ccnc(-c2ccc(N3CCOCC3)nc2)c1	none
Cc1ccc(-n2ncc3c(=O)n(CC(=O)Nc4cccc5ccccc45)cnc32)cc1C	GPR151 ag 6.7 | GPR151 confirm inactive | GPR119 counter inactive
C=CCOC(=O)C1=C(C)NC(C)=C(C(=O)OCC=C)C1c1cccc(Oc2ccccc2)c1	GPR151 ag 7.1 | GPR151 confirm inactive | GPR119 counter inactive
CCOc1ccccc1NC(=O)COc1ccc(F)cc1	none
CCc1nccn1S(=O)(=O)c1ccc(OC)c2ccccc12	GPR151 ag 6.8 | GPR151 confirm inactive | GPR119 counter inactive
CCCCCCCCCCCCCCCCCCOC[C@H](COP(=O)(O)OCC[N+](C)(C)C)OC(C)=O	GPR151 ag 5.2 (no result: FBW7 activator, TEAD-YAP block) | GPR151 confirm inactive | GPR119 counter inactive
Cc1cnc(C)c(N2CCN(c3nc4nonc4nc3N(C)C)CC2)n1	none
CCOc1cc(CN2CCCC2)ccc1OC	none
O=C(O)COc1ccc(C=C2C(=O)c3ccccc3C2=O)cc1	none
NC(=O)c1c(NC(=O)CCSc2ccc(F)cc2)sc2c1CCCC2	GPR151 ag 7.1 | GPR151 confirm inactive | GPR119 counter inactive
CCc1cc(OCCN2CCNCC2)ccc1Cl	none
CCCCOc1ccc(C2C3=C(CC(C)(C)CC3=O)Nc3ccccc3N2C(=O)CC)cc1 (configuration not stated)	GPR151 ag 6.7 | GPR151 confirm inactive | GPR119 counter inactive
CN1C(=O)/C(=C2\SC(=Nc3ccc(Br)cc3)NC2=O)c2ccccc21	none
CCN1C(=O)NC(=O)/C(=C\c2cc(C)n(-c3ccc(O)cc3)c2C)C1=O	none
O=C(O)COc1ccc(NC(=O)C(c2ccccc2)c2ccccc2)cc1	GPR151 ag 4.9 | GPR151 confirm inactive | GPR119 counter inactive
CCOC(=O)N1CCN(C(=O)Cn2nnnc2CN2CCCCCC2)CC1	none
O=C(CNc1ccc(Br)cc1)N/N=C/c1ccco1	none
O=C1CCC(c2sc(Cl)c(Cl)c2Cl)=NN1c1ccccc1	GPR151 ag 11.6 | GPR151 confirm inactive | GPR119 counter inactive
NC(=O)c1ccc(-c2csc3ccccc23)s1	none
CC1(C)CC(=O)C(C=Nc2ccc(NC3=C(C#N)C(=O)CC(C)(C)C3)cc2)=C(O)C1	GPR151 ag 7.1 | GPR151 confirm inactive | GPR119 counter inactive
CC(=O)NC(=O)NC(c1ccccc1)c1cccc(Cl)c1 (configuration not stated)	GPR151 ag 6.1 | GPR151 confirm inactive | GPR119 counter inactive
COc1cc(NC(=O)c2sc3nc(N)c(C#N)cc3c2N)cc(OC)c1OC	none
O=C(Cc1cnc2ncnn2c1)N1CCC(CO)(Cc2ccccc2Cl)CC1	none
O=C(CSc1nnc(-c2cccnc2)o1)c1cc2ccccc2oc1=O	GPR151 ag 6.2 | GPR151 confirm inactive | GPR119 counter inactive
CCOc1ccc(NC(=O)CSc2nc3n[nH]c(C)c3c(=N)n2-c2ccccc2CC)cc1	none
O=C1C2C3C=CC(C3)C2C(=O)N1Nc1c(Cl)cc(Cl)cc1Cl (configuration not stated)	GPR151 ag 6.6 | GPR151 confirm inactive | GPR119 counter inactive
